Active and inactive are the calls of the source.

The subject of assay [1] is Human papillomavirus type 1a protein E7 (residues 44-93). In words: small molecules binding HPV E7 44-93 – biochemical, small-molecule microarray, residues 44-93, 635 nm fluorescence, primary screen (AID 1108).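 Also: E7 fragment applied at 1 µg/mL in TBST for 1 h at 4 C; score combines spot fluorescence with its signal to noise ratio.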 As to conditions: fluorescence 635 nm, higher = more signal.
Assay [2] is described as follows: hepatitis C replication reporter changes, two-sided – Huh7 cells, luciferase reporter, HCV replication inhibitor project, primary screen (AID 1109).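 Also: huh7 hepatoma cells harbouring a luciferase neomycin HCV replicon reporter; luciferase luminescence as measure of HCV replicon replication; test concentration not given here.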 The settings on record: Huh7 HCV replicon luciferase reporter, 48 h; higher = more signal. A general note: In a reporter assay the amount or activity of a reporter protein is the signal.
In assay [3] the target is Left-right determination factor 2 (Homo sapiens) (UniProt O00292). The experiment in a line: small molecules binding LEFTY2 protein – biochemical, small-molecule microarray, 635 nm fluorescence scan, primary screen (AID 1110). As to conditions: higher = more signal.
In assay [4] the target is Calmodulin-1 (Homo sapiens) (UniProt P0DP23). The experiment in a line: small molecules binding calmodulin-1 with EGTA – biochemical, small-molecule microarray, Cy5-labelled CALM1, profiling panel (AID 1111).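 Also: labelled calmodulin applied in Tris saline Tween buffer holding calcium plus EGTA and DTT.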 The settings on record: Cy5-CALM1 binding fluorescence, higher = more signal.
The target is the same in assay [5]. In words: small molecules binding Ca-loaded calmodulin-1 – biochemical, small-molecule microarray, Cy5-labelled CALM1, plus calcium, artefact control for SMM control-protein annotation, profiling panel (AID 1112).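 Also: score merges spot fluorescence with signal to noise from triplicate slides.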 As to conditions: Cy5-CALM1 binding fluorescence, higher = more signal.
Assay [6] is described as follows: probe aWnt5a binding to arrayed compounds – biochemical, biotinylated probe, 635/667 nm fluorescence, primary screen (AID 1113).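 Also: score merges 667 nm fluorescence intensity with signal-to-noise per printed feature.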 As to conditions: small-molecule microarray, higher = more signal.
The nature of assay [7]: probe aShh binding to arrayed compounds – biochemical, biotinylated probe, 635/667 nm fluorescence, primary screen (AID 1114).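 Also: probe is biotin-labelled aShh protein from a stem cell growth factor screen; measures binding of labelled protein to compounds printed on the slide; score merges feature fluorescence at 667 nm with signal-to-noise.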 The settings on record: small-molecule microarray, higher = more signal.
Assay [8] in a line: probe aNog binding to arrayed compounds – biochemical, biotinylated probe, 635/667 nm fluorescence, primary screen (AID 1115).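 Also: probe is biotinylated aNog protein used at 0.15 µg/mL for 1 h at 4 C; z-score combines 667 nm fluorescence of each spot with its signal to noise.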 As to conditions: small-molecule microarray, higher = more signal.
The target of assay [9] is Torsin-1A-interacting protein 1 (Homo sapiens) (UniProt Q5JTV8). The experiment in a line: compound microarray binding of lysate hLAP1 – cell lysate, small-molecule microarray, COS7 lysate, 635/667 nm fluorescence, primary screen (AID 1116). The settings on record: 635 nm fluorescence, higher = more signal.
The target of assay [10] is Alpha-bungarotoxin (Bungarus multicinctus) (UniProt P60615). In words: compounds binding labelled alpha-BTX control protein – biochemical, small-molecule microarray, Alexa647 label, 635/667 nm fluorescence, artefact control for SMM control protein annotation, profiling panel (AID 1117). As to conditions: alpha-BTX-A647 binding fluorescence, higher = more signal.
The target of another assay is Albumin (Bos taurus) (UniProt P02769). The experiment in a line: compounds binding labelled BSA control protein – biochemical, small-molecule microarray, Alexa647 label, 635/667 nm fluorescence, artefact control for SMM control protein annotation, profiling panel (AID 1118).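 Also: score merges 667 nm emission intensity and signal-to-noise per printed compound spot.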 As to conditions: BSA-A647 binding, fluorescence 635 nm, higher = more signal.
Assay [11] can be described thus: probe aXIP binding to arrayed compounds – biochemical, NeuroSMM set, 635/667 nm fluorescence, primary screen (AID 1119).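 Also: probe is the protein aXip251-270 applied at 1 µg/mL to compound-printed slides; binding of probe to printed compounds measured as 667 nm fluorescence plus signal to noise.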 As to conditions: small-molecule microarray, higher = more signal, called active from +8 up or from −8 down.
Assay [12] can be described thus: probe aNOTCH3 binding on compound microarray – biochemical, small-molecule microarray, 635/667 nm fluorescence, primary screen (AID 1120).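 Also: probe is a biotin-tagged antibody raised against NOTCH3 rather than NOTCH3 protein; score merges spot fluorescence near 667 nm with spot signal to noise.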 As to conditions: higher = more signal.
Assay [13] can be described thus: probe aNOTCH2 binding on compound microarray – biochemical, small-molecule microarray, 635/667 nm fluorescence, primary screen (AID 1121).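 Also: score merges feature fluorescence read at 667 nm with its signal to noise.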 As to conditions: higher = more signal.
The target in assay [14] is Carbonic anhydrase 2 (Homo sapiens) (UniProt P00918). The experiment in a line: compounds binding carbonic anhydrase 2 – biochemical, small-molecule microarray, Alexa647-labelled CAII, profiling panel (AID 1122). The settings on record: CAII-A647 binding fluorescence, higher = more signal.
Assay [15] can be described thus: COS7 lysate on small-molecule microarray, probe aHis, 635 nm (AID 1123).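 Also: z-score combines 667nm fluorescence intensity with signal-to-noise per printed compound spot.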 The settings on record: COS7 cell lysate, fluorescence, higher = more signal.
A short description of assay [16]: probe aLAP1 signal on lysate-treated microarray – cell lysate, small-molecule microarray, COS7 lysate, primary screen (AID 1124).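 Also: lysate comes from COS7 cells expressing LAP1 and is applied at 0.3 µg/mL; score merges spot fluorescence near 667 nm with signal-to-noise over triplicate slides.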 As to conditions: probe aLAP1, fluorescence, higher = more signal.
In a further assay the test system is Sam68 (KHDRBS1). In words: compounds binding KHDRBS1 protein – biochemical, small-molecule microarray, 635 nm fluorescence, primary screen (AID 1125).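 Also: score merges 667 nm channel intensity with signal to noise over triplicate slides.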 As to conditions: higher = more signal.
Assay [17] concerns Chordin-like protein 2 (CHRDL2). In words: compounds binding chordin-like 2 – biochemical, small-molecule microarray, 635 nm fluorescence, primary screen (AID 1126).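 Also: printed compound slides probed with Chrdl2 protein at 4 µg/mL for 1 h at 4 C; score merges 667 nm emission intensity with signal to noise over three replicate slides.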 As to conditions: fluorescence 635 nm, higher = more signal.
Assay [18] deals with Concanavalin-A (Canavalia ensiformis) (UniProt P02866). In words: compounds binding concanavalin A lectin – biochemical, small-molecule microarray, Alexa647 label, 635 nm, artefact control for SMM control protein annotation, primary screen (AID 1127).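 Also: z combines 667 nm emission intensity with signal-to-noise across three replicate slides.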 As to conditions: ConA-A647 binding fluorescence, higher = more signal.
Concanavalin-A (Canavalia ensiformis), sequence (P02866 whole entry, looked up): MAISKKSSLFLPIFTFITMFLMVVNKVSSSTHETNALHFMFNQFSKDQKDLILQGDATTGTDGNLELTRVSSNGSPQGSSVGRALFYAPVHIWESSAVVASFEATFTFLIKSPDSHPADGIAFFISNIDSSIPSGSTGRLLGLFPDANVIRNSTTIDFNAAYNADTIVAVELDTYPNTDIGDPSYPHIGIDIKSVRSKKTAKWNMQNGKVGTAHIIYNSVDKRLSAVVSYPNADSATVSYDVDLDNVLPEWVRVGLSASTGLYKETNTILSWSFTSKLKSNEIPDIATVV

Albumin (Bos taurus), sequence (P02769 whole entry, looked up): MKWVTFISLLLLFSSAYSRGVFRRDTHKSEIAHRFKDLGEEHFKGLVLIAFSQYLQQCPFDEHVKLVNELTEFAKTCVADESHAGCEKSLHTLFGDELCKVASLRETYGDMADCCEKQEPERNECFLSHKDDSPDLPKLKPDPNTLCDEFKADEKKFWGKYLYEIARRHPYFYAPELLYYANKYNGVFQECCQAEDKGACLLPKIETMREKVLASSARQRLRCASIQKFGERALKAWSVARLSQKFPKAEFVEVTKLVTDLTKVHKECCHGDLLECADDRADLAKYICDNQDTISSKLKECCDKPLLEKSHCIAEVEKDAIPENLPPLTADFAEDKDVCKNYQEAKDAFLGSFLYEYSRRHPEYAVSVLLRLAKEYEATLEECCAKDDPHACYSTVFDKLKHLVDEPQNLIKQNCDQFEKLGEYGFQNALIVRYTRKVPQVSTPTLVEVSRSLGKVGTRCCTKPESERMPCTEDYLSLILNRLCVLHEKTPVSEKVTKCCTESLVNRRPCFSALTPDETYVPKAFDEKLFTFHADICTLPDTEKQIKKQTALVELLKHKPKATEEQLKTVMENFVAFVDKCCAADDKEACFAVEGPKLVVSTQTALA
Left-right determination factor 2 (Homo sapiens), sequence (O00292 whole entry, looked up): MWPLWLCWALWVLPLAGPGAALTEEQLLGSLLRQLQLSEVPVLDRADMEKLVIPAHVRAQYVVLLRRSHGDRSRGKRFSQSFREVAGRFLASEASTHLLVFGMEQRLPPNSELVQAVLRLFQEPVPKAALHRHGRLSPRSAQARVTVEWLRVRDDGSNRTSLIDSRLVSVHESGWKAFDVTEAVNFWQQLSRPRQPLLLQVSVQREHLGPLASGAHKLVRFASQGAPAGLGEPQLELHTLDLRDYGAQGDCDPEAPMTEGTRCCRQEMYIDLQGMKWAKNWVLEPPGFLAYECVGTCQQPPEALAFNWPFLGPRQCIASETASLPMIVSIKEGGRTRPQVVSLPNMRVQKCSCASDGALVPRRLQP
Torsin-1A-interacting protein 1 (Homo sapiens), sequence (Q5JTV8 whole entry, looked up): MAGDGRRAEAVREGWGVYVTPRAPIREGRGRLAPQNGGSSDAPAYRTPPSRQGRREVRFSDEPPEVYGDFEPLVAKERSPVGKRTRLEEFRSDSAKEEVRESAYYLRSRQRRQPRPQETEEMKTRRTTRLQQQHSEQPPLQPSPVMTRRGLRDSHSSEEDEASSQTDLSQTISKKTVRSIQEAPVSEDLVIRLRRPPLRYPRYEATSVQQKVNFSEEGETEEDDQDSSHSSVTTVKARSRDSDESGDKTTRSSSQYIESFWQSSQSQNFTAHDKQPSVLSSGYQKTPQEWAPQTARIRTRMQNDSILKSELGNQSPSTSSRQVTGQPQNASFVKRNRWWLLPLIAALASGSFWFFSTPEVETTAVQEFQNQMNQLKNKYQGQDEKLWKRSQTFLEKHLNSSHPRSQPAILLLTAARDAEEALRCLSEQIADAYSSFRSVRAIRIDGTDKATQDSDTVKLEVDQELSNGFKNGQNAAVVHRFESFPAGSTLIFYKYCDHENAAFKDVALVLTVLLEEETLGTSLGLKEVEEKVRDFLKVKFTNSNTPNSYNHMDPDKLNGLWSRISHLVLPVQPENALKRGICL
Alpha-bungarotoxin (Bungarus multicinctus), sequence (P60615 whole entry, looked up): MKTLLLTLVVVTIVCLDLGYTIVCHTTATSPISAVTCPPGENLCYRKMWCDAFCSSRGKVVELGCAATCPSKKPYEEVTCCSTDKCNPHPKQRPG

As to `NCCCCCCNC(=O)[C@H]1C[C@H]2C(=O)N3CCC[C@H]3C(=O)N2[C@H]1c1ccc(O)cc1`, the composite z-score was -0.0863 in assay [1]; 0.55 in [3]; 0.192 in [4]; 0.102 in assay [5]; 0.15 in [6]; -0.0441 in assay [7]. For the same compound, the composite z-score is -0.28 in assay [8]; 0.999 in [9]; 1.05 in assay [10]; 0.425 with Albumin (Bos taurus); -0.0362 in assay [12]; -0.201 in [13]. In addition, the composite z-score in [14] amounted to 0.722; in [15], 0.307; in assay [16], 0.597; in the assay on Sam68 (KHDRBS1) it was 0.644; in [17], 0.777; in [18], 0.998. This compound registered a z-score in assay [2] of 0.0433. For the same compound, the composite Z-score in [11] is 2.61 (inactive).
`CC(C)=CCCC(C)=CC(O)C1C=CC2C(=O)N(c3ccccc3)C(=O)C2N1Nc1ccc([N+](=O)[O-])cc1` (stereo not given): the composite z-score in assay [1] is 1.42; in assay [3] it was -0.183; in [4], 1.78; in [5], 0.512; in assay [6], -0.0194; in assay [7], 0.0952. Further, the composite z-score was 1.71 in [8]; 1.08 in assay [9]; 0.972 in assay [10]; 1.01 with Albumin (Bos taurus); 0.155 in assay [12]; -0.0697 in [13]. Moreover, the composite z-score in assay [14] was 0.856; in [15], 2.77; in assay [16], 0.167; in the assay on Sam68 (KHDRBS1) it was 1.35; in assay [17], -1; in assay [18], 1.14. Also, in assay [2], the z-score was -0.135. Besides, in [11], the composite Z-score is 0.649 (inactive).
As for `CCCCC=C[C@@H](NC(=O)CCc1ccccc1)c1ccccc1`, the composite z-score in assay [1] came to 1.38; in assay [3], 0.151; in assay [4], 0.504; in assay [5], 0.57; in [6], 0.145; in assay [7], 1.11. In addition, the composite z-score came to 1.11 in [8]; 1.49 in assay [9]; 1.19 in assay [10]; 0.585 with Albumin (Bos taurus); 0.23 in [12]; 0.0409 in assay [13]. In addition, the composite z-score in [14] was 0.689; in assay [15] it was 2.37; in assay [16], 0.785; with Sam68 (KHDRBS1), 1.2; in [17], 0.0782; in assay [18], 1.12. In [2], this compound returned a z-score of -2.6. The composite Z-score in assay [11] is 1.46 (inactive).
For the compound `CC(C)C[C@@H]1NC(=O)[C@@H]2C[C@H](C(=O)NCCCC[N+](C)(C)C)[C@H](c3cccc(OCCO)c3)N2C1=O`, the composite z-score was -0.832 in assay [1]; 1.01 in [3]; -0.863 in assay [4]; 0.348 in assay [5]; -0.0236 in [6]; 0.151 in assay [7]. The composite z-score is -0.198 in [8]; 1.05 in [9]; 0.324 in assay [10]; -1.59 with Albumin (Bos taurus); 0.116 in [12]; -0.0999 in assay [13]. In addition, the composite z-score worked out at 0.479 in [14]; 0.432 in assay [15]; 0.255 in [16]; 0.82 in the assay with Sam68 (KHDRBS1); 1.44 in [17]; 0.496 in [18]. The z-score in [2] is -0.604. Also, the composite Z-score in assay [11] was 0.0578 (inactive).
For `C=C(CCCC)/C(=C/C[C@@H](OC(=O)c1ccncc1)c1ccccc1OCCO)c1cc(C(=O)OC)ccc1OC`, the composite z-score was 1.4 in [1]; 0.0979 in assay [3]; -0.154 in assay [4]; -0.351 in assay [5]; -0.0735 in assay [6]; -0.0626 in assay [7]. Further, the composite z-score in assay [8] was -0.518; in [9] it was 0.603; in assay [10], 1.93; with Albumin (Bos taurus) it was 0.865; in [12], 0.125; in assay [13], -0.0317. The composite z-score was 0.616 in assay [14]; 1.28 in assay [15]; 0.902 in assay [16]; 1.25 with Sam68 (KHDRBS1); -0.0027 in [17]; -0.251 in [18]. For the same compound, the z-score in assay [2] is -2.61. Besides, in assay [11], the composite Z-score is -0.0662 (inactive).
On to `COCCCNC(=O)[C@@H]1c2ccccc2C(=O)N(Cc2cc(F)cc(C(F)(F)F)c2)[C@H]1c1ccc(CO)cc1`, for which the composite z-score was -1.6 in [1]; -1.36 in assay [3]; -0.365 in assay [4]; -0.167 in assay [5]; -0.212 in assay [6]; -0.153 in assay [7]. Besides, the composite z-score is -0.285 in assay [8]; -1.13 in assay [9]; -0.4 in assay [10]; -0.146 with Albumin (Bos taurus); -0.388 in [12]; -0.0826 in assay [13]. The composite z-score in assay [14] is 0.761; in [15] it was -0.838; in [16], -0.438; in the assay on Sam68 (KHDRBS1), -1.24; in assay [17] it was -1.24; in assay [18], -0.265. The compound further displayed a z-score in assay [2] of -0.252. Also, in assay [11], the composite Z-score is 0.147 (inactive).

The record behind these values is PubChem BioAssay.
